Source: PubChem BioAssay (Broad Institute)
HIV Env fusion: inhibitors of HIV Env-mediated cell fusion. HeLa-JRFL Env/CEM21 cell fusion, luciferase. inhibition, % at 12.3 µM. 360,000 compounds, 1.1% hits;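 active = mean replicate inhibition score of at least 50 and every replicate individually at or above 50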;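 note: 0% = plate neutral controls and 100% = maraviroc near 300 nM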
CASP6 VEID inh: inhibitors of human caspase-6. purified caspase-6, Z-VEID-R110 cleavage fluorescence. inhibition, % at 12.5 µM. AID 686996. 350,000 compounds, 0.53% hits. P55212;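 active = mean inhibition across replicates at least about 35%, with every replicate also reaching that limit, limit read from the data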;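 note: 0% = median of neutral control wells and 100% = no fluorescence left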
Target sequence (P55212 24-179 limits assumed): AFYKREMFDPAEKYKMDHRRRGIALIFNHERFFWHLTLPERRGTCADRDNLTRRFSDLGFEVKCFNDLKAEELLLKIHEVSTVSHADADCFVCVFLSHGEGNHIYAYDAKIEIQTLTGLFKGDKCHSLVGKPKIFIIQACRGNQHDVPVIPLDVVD
Target sequence (P55212 194-293 limits assumed): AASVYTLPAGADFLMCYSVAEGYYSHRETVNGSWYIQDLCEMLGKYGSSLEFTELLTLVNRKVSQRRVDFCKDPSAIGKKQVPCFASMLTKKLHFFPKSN
PglD DTNB: PglD (C. jejuni) enzyme inhibition | 360,000 compounds, 0.098% hits | purified PglD enzyme, DTNB colorimetric CoA detection | inhibition, % at 12.5 µM; in the data active = inhibition above about 16%, passing the limit was not always enough
F508del corr: CFTR F508del correction in bronchial cells | CFBE cells, YFP halide quenching; stimulated with forskolin plus potentiator P3; % fluorescence drop versus neutral controls | activity (quench increase), % at 7.58 µM | 350,000 compounds, 0.36% hits | AID 720511;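 active = mean added fluorescence quench of at least 8% versus neutral control, with both replicates also reaching 8%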;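 note: cells transiently co-express mutant CFTR-F508del with the halide-sensitive YFP; corrector assay measuring rescue of mutant channel to the surface after 24 h compound exposure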
ALR H2O2 inh: human ALR oxidase inhibition via reduced H2O2 | P55789 | purified ALR, DTT oxidation, H2O2 HRP-luminol luminescence | inhibition, % (test concentration not listed) | 290,000 compounds, 3.8% hits;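 active = mean replicate inhibition above about 79%, with every replicate also reaching it, limit read from the data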
Target sequence (P55789 whole entry, looked up): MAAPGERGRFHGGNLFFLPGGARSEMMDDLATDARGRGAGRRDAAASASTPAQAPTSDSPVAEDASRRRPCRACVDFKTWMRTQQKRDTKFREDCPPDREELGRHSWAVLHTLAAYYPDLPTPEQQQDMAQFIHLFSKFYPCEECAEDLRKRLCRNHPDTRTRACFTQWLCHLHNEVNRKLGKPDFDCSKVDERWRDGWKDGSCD
NSD2 HMT inh: blocks human histone methyltransferase NSD2; O96028; NSD2 peptide methylation, AlphaScreen, 120 min; inhibition, % at 12.5 µM; 310,000 compounds, 0.54% hits; in the data active = inhibition above about 50%
Active calls of the source: *; ? = inconclusive; nt = no result given; [ ] = remark or other dose. Most compounds without a hit are left out; they make up all but 4.1% or so of the library.

SMILES | HIV Env fusion | CASP6 VEID inh | PglD DTNB | F508del corr | ALR H2O2 inh | NSD2 HMT inh
COc1ccccc1NC(=O)CSc1sc2c(O)cc(=O)[nH]c2c1C#N | 17 | 31 | -1 | -2 | 95* | nt
COc1cccc(CNC(=O)CCNC(=O)N2CCn3c2nc2ccccc23)c1 | 2 | -1 | 3 | -1 | 98* | -5
COc1ccccc1CCC(=O)Nc1ccc2c(c1)CN(CCCn1cccn1)CC2 | -8 | 99* | 3 | 1 | -1 | -6
CNC(=O)C[C@@H]1CC[C@@H]2[C@@H](COc3ccc(NC(=O)c4cccc(OC)c4)cc3C(=O)N2C)O1 | -17[16.7 µM] | -2 | 0 | -1 | nt | nt
CCn1c2ccccc2c2cc([N+](=O)[O-])ccc21 | 34 | 0 | nt | 0 | -17 | -3
CC1=CC(c2ccc(Cl)cc2)n2nc(NC(=O)c3ccccc3)nc2N1 (stereo not given) | nt | nt | -6 | nt | 6 | 2
COc1cccc(/C(O)=C2\C(=O)C(=O)N(c3ccccn3)C2c2ccccc2OC)c1 (stereo not given) | -32 | nt | 0 | nt | 3 | -1
S=C(NCC1CCCO1)N1CCN(c2ccccc2)CC1 (stereo not given) | 15 | 1 | nt | -1 | 98* | -2
CNC(=O)CSc1nnc(-c2ccccc2)n1C | -5 | -1 | -1 | -2 | -1 | -1
COCC(=O)Nc1ccc2c(c1)OC[C@H](C)N(C(=O)Cc1cccnc1)C[C@@H](C)[C@H](OC)CN(C)C2=O | nt | 2 | nt | -5 | nt | nt
CO[C@@H]1CN(C)C(=O)c2cc(NC(=O)NC(C)C)ccc2OC[C@H](C)N(Cc2cncnc2)C[C@@H]1C | -3[16.7 µM] | nt | 4 | 2 | nt | nt
CC(C)c1ccc(/C=N/Nc2ccc(C(=O)O)cc2)cc1 | 66* | 12 | nt | -1 | 98* | nt
Cc1noc(C)c1NC(=O)Nc1cccc2c1O[C@H](CN(C)Cc1ccc(-c3ccccc3)cc1)[C@@H](C)CN([C@H](C)CO)C2=O | nt | 1 | 0 | -6 | nt | nt
COc1cccc(N2CCN(Cc3ccsc3)CC2)c1 | nt | nt | nt | nt | 89* | 17
COc1ccc(/C=C2/SC(=S)N(CC(=O)O)C2=O)cc1OCc1ccc(Cl)cc1 | -14 | 31 | -9 | 0 | 88* | 14
C[C@@H]1CN([C@@H](C)CO)C(=O)c2cc(NC(=O)c3ccccc3)ccc2O[C@@H](C)CCCCO[C@H]1CN(C)Cc1ccc(C(=O)O)cc1 | 62*[16.7 µM] | -1 | 6 | 0 | nt | nt
CCN(C[C@H]1N[C@@](C)(C(=O)OC)[C@H]2C(=O)N(Cc3ccccc3)C(=O)[C@@H]12)S(=O)(=O)c1ccc(C(C)(C)C)cc1 | 84* | 5 | 1 | -4 | nt | nt
CC(=O)N(C)C[C@H]1Oc2cc(-c3ccccc3C)ccc2S(=O)(=O)N([C@@H](C)CO)C[C@H]1C | 22[16.7 µM] | 1 | 0 | 0 | nt | nt
c1cc2cn[nH]c2cc1NC1CCCCCC1 | nt | nt | nt | nt | 99* | nt
COCCn1c(SCC(=O)Nc2cccc(F)c2)nc2c(c1=O)SCC2 | -17 | 0 | -3 | -1 | 99* | 19
COc1cc(/C=N/N=C2/SCC(=O)N2c2ccc(O)cc2)ccc1O | 0 | -4 | -5 | nt | 33 | -3
O=C(c1ccc2c(c1)OCO2)N1CCN(c2ccc(Cl)cc2)CC1 | nt | nt | nt | nt | 52 | -1
C[C@H](CO)N1C[C@H](C)[C@@H](CN(C)C(=O)C2CC2)Oc2cc(C3=CCCC3)ccc2S1(=O)=O | 12[16.7 µM] | nt | nt | -1 | nt | nt
COC(=O)Cn1c(=NC(=O)c2ccc(Cl)s2)sc2cc(C)ccc21 | -8 | nt | 4 | nt | -3 | -2
Cc1nc(-c2cccc(S(=O)(=O)N3CCOCC3)c2)cs1 | nt | 2 | 3 | -2 | 99* | 1
SMILES | HIV Env fusion | CASP6 VEID inh | PglD DTNB | F508del corr | ALR H2O2 inh | NSD2 HMT inh
CN(C)c1ccc(C(c2nnnn2C(C)(C)C)N2CCN(C(=O)c3ccco3)CC2)cc1 (stereo not given) | nt | nt | -10 | nt | 90* | nt
Cc1cc(C)nc(SCC(=O)c2ccc(O)c(O)c2)n1 | -10 | 30 | 0 | -1 | 18 | nt
C[C@@H]1CN([C@H](C)CO)S(=O)(=O)c2ccc(-c3cccc(F)c3)cc2O[C@@H]1CN(C)C | 10[16.7 µM] | 4 | 1 | 0 | nt | nt
CCOC(=O)N1CCN(C(=O)CCCn2c(=S)[nH]c3ccsc3c2=O)CC1 | 9 | -3 | nt | -1 | 95* | -4
CCN(CC)S(=O)(=O)c1ccc(N2CCCC2)c(NC(=O)Cc2c(F)cccc2Cl)c1 | 57* | -8 | 0 | 2 | -2 | -2
CNC[C@@H]1Oc2ncc(Br)cc2C(=O)N([C@H](C)CO)C[C@H]1C | 2[16.7 µM] | nt | nt | 4 | nt | nt
COc1ccc(C)cc1NC(=O)CNC(c1ccccc1)c1ccc(C)cc1 (stereo not given) | -141 | -3 | 4 | 13* | -14 | 2
O=C(Nc1ccc(F)cc1)N1CC(=O)N2[C@@H](CO)[C@H](c3ccc(-c4ccc(F)cc4)cc3)[C@@H]2C1 | nt | -2 | nt | -1 | nt | nt
Cc1ccc(S(=O)(=O)N(C)C[C@@H]2Oc3ccc(NC(=O)Cc4cn(C)c5ccccc45)cc3CC(=O)N([C@H](C)CO)C[C@@H]2C)cc1 | 74*[16.7 µM] | 0 | 0 | 2 | nt | nt
Nc1cc(S(=O)(=O)N2CCOCC2)ccc1N1CCCCC1 | -10 | 3 | -8 | -6 | 98* | -1
COC(=O)C1(N2C(=O)O[C@@H](Cc3ccccc3)[C@H]2/C=C/C2CC2)CCCC1 | 10[16.7 µM] | -1 | nt | 2 | nt | nt
COc1ccc(CN2[C@@H]3CN(C(=O)Nc4ccc(F)cc4)c4ccccc4[C@@H]3[C@@H]2CO)cc1 | nt | 3 | -3 | -2 | nt | nt
CCC(C)(C)NC(=O)C(c1ccccc1F)N(Cc1ccco1)C(=O)c1csnn1 (stereo not given) | 53* | nt | 0 | nt | nt | 0
C/C(=N\NS(=O)(=O)c1ccc([N+](=O)[O-])cc1)c1cccs1 | -1 | -3 | nt | -5 | 62 | 0
O=c1[nH]c(N2CCOCC2)cc2ccccc12 | -4 | 96* | -5 | 2 | -2 | nt
CCOC(=O)Cn1c(S(=O)(=O)Cc2ccccc2Cl)nc(-c2ccccc2)c1-c1ccccc1 | nt | 0 | -1 | 1 | -37 | -1
COC(=O)c1sc(NC(=O)C2c3ccccc3Oc3ccccc32)c(C(=O)OC)c1C | 11 | nt | nt | nt | 11 | -1
CC=Cc1ccc2n(c1=O)C[C@H]1[C@H](CO)[C@@H](C(=O)NCc3ccccc3F)N(CCC)[C@@H]21 (mixture of isomers) | nt | -1 | -2 | nt | nt | nt
Cc1c(NS(=O)(=O)c2ccc3c(c2)n(C)c(=O)n3C)c(=O)n(-c2ccccc2)n1C | nt | nt | -6 | nt | -4 | 0
CC(C)NC(=O)N(C)C[C@H]1Oc2ccc(NC(=O)Cc3cn(C)c4ccccc34)cc2C(=O)N([C@@H](C)CO)C[C@H]1C | nt | 1 | 0 | 2 | nt | nt
CCC(=O)Nc1ccc2c(c1)C(=O)N(C)C[C@@H](OC)[C@H](C)CN(Cc1cncnc1)[C@@H](C)CO2 | nt | nt | nt | -1 | nt | nt
C[C@@H]1CCCCO[C@@H](CN(C)Cc2ccc3c(c2)OCO3)[C@H](C)CN([C@@H](C)CO)C(=O)c2cc(NC(=O)CCCN(C)C)ccc2O1 | 2[16.7 µM] | -32 | 26 | -1 | nt | nt
COc1ccc(OC)c2c1C(=O)C(Cl)=C(Cl)C2=O | 94* | 9 | 3 | ? | 1 | -1
O=c1c2c(O)cc(O)cc2oc2ccc(O)c(O[C@@H]3O[C@H](CO)[C@@H](O)[C@H](O)[C@H]3O[C@H]3O[C@H](CO)[C@@H](O)[C@H](O)[C@H]3O)c12 | nt | 5 | 2 | -3 | nt | nt
Cc1ccc2c(c1)CCCN2S(=O)(=O)c1cccc(C(=O)Nc2ccccc2C(=O)O)c1 | -36 | 12 | 3 | 1 | 98* | 11
